Laboratory results as given in ChEMBL document CHEMBL3988442, “University of Dundee, Small-Polar-MMV Screening Library” (2021).
For part of these data: Entries with a potency or affinity are not part of this list.

Columns and labels:
Design in all cases: scale not given: direction of the effect not stated beside the values
[1] = target: Protein translocase subunit SecA (Escherichia coli (strain K12)) (UniProt P10408); assay: Assay to Identify E. coli SecA ATPase Inhibitors; assay type: functional; conditions: 30 µM
Protein translocase subunit SecA (Escherichia coli (strain K12)), sequence (P10408 whole entry): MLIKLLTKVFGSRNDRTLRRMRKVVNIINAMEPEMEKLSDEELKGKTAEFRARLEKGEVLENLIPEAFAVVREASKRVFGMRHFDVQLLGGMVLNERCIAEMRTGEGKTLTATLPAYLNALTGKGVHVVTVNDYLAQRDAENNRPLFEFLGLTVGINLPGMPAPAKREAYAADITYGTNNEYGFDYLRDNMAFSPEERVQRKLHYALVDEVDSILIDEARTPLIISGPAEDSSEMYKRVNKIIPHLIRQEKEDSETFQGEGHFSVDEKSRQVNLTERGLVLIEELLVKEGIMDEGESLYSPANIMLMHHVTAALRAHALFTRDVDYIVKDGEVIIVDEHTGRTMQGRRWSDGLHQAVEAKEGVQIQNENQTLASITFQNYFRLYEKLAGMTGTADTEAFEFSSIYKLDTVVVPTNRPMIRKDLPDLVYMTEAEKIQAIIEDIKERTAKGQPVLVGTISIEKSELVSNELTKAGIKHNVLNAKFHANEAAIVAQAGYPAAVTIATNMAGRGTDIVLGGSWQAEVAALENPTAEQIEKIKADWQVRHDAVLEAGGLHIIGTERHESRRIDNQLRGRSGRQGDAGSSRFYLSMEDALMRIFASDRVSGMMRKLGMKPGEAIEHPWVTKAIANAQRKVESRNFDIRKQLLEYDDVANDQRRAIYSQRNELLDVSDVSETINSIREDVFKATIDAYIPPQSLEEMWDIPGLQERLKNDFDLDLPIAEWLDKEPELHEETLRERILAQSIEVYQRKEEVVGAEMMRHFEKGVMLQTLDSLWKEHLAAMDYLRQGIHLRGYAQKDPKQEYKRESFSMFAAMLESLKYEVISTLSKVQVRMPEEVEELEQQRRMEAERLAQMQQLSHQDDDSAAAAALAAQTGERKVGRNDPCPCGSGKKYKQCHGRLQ

[2] = target: T1, Ubiquitin-activating enzyme e1, putative (Leishmania donovani (strain BPK282A1)) (UniProt E9BSI1); assay: Leishmania donovani Ubiquitin Activating Enzyme (LdE1); assay type: functional; conditions: 30 µM
T1 sequence (whole entry): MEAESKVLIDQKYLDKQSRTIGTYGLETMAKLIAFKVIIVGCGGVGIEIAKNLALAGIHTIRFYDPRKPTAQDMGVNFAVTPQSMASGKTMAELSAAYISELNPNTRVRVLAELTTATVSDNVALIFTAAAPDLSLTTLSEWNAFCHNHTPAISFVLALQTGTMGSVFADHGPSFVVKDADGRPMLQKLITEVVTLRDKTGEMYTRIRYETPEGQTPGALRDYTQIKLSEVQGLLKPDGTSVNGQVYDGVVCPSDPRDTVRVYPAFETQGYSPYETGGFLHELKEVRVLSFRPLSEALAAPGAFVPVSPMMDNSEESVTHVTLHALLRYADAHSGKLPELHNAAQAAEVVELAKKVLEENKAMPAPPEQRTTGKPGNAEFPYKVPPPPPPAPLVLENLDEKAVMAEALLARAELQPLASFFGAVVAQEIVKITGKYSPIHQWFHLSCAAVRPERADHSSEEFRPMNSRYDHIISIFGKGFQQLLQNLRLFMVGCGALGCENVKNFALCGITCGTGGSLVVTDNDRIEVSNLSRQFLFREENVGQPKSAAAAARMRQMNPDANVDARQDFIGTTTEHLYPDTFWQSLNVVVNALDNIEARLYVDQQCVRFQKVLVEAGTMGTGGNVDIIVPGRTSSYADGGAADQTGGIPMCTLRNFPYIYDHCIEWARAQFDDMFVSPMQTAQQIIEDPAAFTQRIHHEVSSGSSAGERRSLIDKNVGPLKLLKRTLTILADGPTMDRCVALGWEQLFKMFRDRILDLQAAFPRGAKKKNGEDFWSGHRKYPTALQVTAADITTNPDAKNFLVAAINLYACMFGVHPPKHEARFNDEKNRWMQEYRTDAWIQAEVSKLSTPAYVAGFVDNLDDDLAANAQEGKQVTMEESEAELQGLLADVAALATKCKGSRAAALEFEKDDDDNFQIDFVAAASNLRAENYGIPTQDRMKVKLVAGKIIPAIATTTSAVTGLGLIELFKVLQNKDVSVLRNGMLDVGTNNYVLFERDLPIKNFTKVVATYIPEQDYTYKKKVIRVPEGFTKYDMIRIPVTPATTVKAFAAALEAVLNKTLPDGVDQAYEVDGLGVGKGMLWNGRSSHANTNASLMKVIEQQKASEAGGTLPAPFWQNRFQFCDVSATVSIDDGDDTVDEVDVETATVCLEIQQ

[3] = target: T2, Aspartate--tRNA(Asp/Asn) ligase (Mycobacterium tuberculosis (strain ATCC 25618 / H37Rv)) (UniProt P9WFW3); assay: Assay for Asp RNA synthetase-1 from Mycobacterium tuberculosis; assay type: functional; conditions: 30 µM; also: in the data most compounds retested in dose-response had high values
T2 sequence (whole entry): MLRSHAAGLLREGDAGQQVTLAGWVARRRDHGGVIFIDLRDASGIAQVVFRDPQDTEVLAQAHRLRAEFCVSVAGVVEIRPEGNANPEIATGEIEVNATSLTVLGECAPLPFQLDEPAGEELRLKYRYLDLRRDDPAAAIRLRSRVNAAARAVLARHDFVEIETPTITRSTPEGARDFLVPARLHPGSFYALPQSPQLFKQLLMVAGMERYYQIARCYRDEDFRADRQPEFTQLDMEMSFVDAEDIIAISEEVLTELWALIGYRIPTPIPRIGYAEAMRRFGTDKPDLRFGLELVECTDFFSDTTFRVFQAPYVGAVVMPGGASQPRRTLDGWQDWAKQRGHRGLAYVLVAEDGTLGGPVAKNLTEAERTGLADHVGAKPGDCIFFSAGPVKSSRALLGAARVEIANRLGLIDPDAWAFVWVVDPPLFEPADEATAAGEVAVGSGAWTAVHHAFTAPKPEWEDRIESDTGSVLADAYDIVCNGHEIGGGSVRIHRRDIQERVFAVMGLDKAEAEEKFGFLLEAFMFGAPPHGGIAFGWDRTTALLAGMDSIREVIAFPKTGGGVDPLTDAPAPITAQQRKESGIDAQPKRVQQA

[4] = target: AMP-activated protein kinase, AMPK (Homo sapiens) (UniProt P54646+O43741+P54619+Q9UGJ0+Q9Y478+Q13131+Q9UGI9); assay: AMP-dependent Kinase enzyme assay. An in vitro enzyme assay that detects ADP turnover that is directly proportional to AMPK activity. This uses naive AMPK that is activated during the assay with MK-8722; assay type: functional; conditions: 30 µM
[5] = target: Sialic acid-binding Ig-like lectin 9 (Homo sapiens) (UniProt Q9Y336); assay: Hs-Siglec9 ALPHAscreen SOP 20170721; conditions: 10 µM
Sialic acid-binding Ig-like lectin 9 (Homo sapiens), sequence (Q9Y336 whole entry): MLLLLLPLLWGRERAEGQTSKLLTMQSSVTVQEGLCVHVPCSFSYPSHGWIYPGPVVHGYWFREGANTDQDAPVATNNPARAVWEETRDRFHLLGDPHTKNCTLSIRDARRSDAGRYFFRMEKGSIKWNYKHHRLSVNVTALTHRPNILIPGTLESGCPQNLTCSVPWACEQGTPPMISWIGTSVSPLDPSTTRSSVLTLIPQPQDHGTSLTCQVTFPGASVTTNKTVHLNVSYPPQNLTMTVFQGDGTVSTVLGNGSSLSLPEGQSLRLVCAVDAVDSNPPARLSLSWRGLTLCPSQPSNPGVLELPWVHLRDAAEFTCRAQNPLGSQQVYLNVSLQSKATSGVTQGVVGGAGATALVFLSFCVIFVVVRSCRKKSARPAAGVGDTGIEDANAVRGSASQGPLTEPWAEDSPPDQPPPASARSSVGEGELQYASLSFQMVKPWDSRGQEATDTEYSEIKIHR

[6] = tested on: Trypanosoma cruzi; assay: Trypanosoma cruzi phosphomannomutase and mannose-1-phosphate guanylyltransferase assay; assay type: functional; conditions: 10 µM
[7] = target: T3, Arginase-2, mitochondrial (Homo sapiens) (UniProt P78540); assay: in vitro enzyme assay to detect the production of urea directly proportional to the activity of Arginase II; assay type: functional; conditions: 33.3 µM; also: in the data most compounds retested in dose-response had high values
T3 sequence (whole entry): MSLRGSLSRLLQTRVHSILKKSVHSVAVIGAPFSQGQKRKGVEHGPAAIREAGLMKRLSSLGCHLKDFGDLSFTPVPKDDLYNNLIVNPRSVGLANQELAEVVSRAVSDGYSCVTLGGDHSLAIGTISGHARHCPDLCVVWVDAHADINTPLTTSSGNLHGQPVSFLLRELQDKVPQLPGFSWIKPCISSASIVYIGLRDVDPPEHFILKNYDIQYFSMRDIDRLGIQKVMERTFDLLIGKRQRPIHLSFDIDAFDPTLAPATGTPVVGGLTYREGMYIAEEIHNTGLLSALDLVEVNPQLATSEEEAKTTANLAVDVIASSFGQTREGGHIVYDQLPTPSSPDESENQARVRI

[8] = target: T4, Proteasome subunit beta (Trypanosoma cruzi) (UniProt O96673); assay: Trypanosoma cruzi proteasome chymotrypsin-like activity (TcProtChymo) assay.; also: in the data most compounds retested in dose-response had high values; assay type: functional; conditions: 9.37 µM
T4 sequence (whole entry): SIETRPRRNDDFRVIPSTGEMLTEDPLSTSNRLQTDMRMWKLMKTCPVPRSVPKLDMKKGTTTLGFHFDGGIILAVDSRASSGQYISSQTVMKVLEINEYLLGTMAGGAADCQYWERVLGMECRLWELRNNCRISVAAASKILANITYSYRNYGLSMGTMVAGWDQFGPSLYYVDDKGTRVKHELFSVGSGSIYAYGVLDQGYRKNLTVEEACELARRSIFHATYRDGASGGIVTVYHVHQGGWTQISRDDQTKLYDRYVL

[9] = species: Homo sapiens; assay: To identify inhibition of the IFN signalling (Jak-Stat) pathway via expression of an eGFP reporter gene under the control of an IFN-stimulated response element (ISRE) containing MxA promoter.; assay type: functional; conditions: 30 µM
[10] = target: Shiga toxin 2 (Escherichia coli O157:H7) (UniProt P09385+P09386); assay: E. coli 0.157:H7 Shiga Toxin SOP - stx2 screening assay; assay type: functional; conditions: 30 µM
[11] = target: T5, Tyrosyl-tRNA synthetase, putative (Trypanosoma cruzi (strain CL Brener)) (UniProt Q4DSP6); assay: Trypanosoma cruzi tyrosyl tRNA synthetase (TcYRS) _High Tyrosine SOP; assay type: functional; conditions: 30 µM; also: in the data most compounds retested in dose-response had high values
T5 sequence (whole entry): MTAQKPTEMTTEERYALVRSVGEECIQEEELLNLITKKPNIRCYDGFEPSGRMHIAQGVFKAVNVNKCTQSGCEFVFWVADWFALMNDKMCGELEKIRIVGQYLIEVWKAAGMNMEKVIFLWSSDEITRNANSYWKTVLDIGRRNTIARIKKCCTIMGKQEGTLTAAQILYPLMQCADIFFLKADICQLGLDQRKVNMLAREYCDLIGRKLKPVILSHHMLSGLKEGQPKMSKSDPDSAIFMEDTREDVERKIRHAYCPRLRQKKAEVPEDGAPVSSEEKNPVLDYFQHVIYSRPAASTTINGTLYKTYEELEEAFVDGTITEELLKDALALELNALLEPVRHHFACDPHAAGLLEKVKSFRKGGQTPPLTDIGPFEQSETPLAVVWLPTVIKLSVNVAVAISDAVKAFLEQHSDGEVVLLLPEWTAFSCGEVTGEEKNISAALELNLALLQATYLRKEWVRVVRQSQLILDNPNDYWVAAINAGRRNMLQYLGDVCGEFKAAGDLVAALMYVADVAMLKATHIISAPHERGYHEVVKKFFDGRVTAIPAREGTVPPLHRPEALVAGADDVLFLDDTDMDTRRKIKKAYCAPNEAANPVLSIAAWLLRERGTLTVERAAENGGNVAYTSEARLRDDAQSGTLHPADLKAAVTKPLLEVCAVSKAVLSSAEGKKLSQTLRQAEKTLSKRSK

[12] = target: T5, Tyrosyl-tRNA synthetase, putative (Trypanosoma cruzi (strain CL Brener)); assay: Trypanosoma cruzi tyrosyl tRNA synthetase (TcYRS) SOP; assay type: functional; conditions: 30 µM
[13] = target: Chromo domain-containing protein 1 (Saccharomyces cerevisiae (strain ATCC 204508 / S288c) (Baker's yeast)) (UniProt P32657); assay: ScCHD-1 Enzyme Inhibition Assay; assay type: functional; conditions: 30 µM; also: in the data most compounds retested in dose-response had high values
Chromo domain-containing protein 1 (Saccharomyces cerevisiae (strain ATCC 204508 / S288c) (Baker's yeast)), sequence (P32657 whole entry, the tested form may be a part): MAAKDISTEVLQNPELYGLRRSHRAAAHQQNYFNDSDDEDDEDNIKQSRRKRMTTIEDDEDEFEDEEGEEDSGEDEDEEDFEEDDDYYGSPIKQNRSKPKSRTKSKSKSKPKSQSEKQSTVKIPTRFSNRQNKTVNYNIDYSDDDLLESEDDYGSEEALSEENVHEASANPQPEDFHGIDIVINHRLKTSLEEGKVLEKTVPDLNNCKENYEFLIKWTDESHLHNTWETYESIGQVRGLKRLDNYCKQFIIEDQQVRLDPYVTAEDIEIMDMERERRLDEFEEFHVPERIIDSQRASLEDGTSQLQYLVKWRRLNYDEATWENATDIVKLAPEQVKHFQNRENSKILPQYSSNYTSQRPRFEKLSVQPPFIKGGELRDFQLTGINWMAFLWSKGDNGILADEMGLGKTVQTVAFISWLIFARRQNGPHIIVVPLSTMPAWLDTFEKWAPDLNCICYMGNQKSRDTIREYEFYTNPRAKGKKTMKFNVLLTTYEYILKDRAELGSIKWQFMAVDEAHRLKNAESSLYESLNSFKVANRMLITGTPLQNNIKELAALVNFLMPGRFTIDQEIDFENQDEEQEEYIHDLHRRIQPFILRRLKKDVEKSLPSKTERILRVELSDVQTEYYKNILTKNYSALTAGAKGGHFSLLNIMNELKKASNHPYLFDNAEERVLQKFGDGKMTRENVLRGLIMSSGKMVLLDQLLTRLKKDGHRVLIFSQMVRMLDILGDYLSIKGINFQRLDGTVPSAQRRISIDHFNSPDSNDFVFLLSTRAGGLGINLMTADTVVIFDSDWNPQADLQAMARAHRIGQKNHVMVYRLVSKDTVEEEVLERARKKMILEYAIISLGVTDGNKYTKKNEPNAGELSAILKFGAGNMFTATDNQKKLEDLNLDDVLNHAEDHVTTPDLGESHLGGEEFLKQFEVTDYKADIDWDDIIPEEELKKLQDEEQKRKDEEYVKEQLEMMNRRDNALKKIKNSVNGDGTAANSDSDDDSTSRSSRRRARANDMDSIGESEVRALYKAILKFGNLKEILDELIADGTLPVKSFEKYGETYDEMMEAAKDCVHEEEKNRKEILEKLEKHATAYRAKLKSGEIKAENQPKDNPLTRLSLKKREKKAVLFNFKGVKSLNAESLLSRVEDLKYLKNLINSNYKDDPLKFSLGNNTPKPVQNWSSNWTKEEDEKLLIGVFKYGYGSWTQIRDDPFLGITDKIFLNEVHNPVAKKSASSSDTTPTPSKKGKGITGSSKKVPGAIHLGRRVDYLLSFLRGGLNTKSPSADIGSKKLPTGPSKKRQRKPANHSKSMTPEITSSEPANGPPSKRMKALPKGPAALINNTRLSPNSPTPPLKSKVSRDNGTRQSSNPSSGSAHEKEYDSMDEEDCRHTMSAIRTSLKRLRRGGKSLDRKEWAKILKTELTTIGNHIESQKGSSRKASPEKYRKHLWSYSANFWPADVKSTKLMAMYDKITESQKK

Compound | Percent Effect [1] [%] | Percent Effect [2] [%] | Percent Effect [3] [%] | Percent Effect [4] [%] | Percent Effect [5] [%] | Percent Effect [6] [%] | Percent Effect [7] [%] | Percent Effect [8] [%] | Percent Effect [9] [%] | Percent Effect [10] [%] | Percent Effect [11] [%] | Percent Effect [12] [%] | Percent Effect [13] [%]
COCCN1C[C@@H]2[C@@H](OC)CCN(Cc3cccc(C)n3)[C@@H]2C1 | -1.97 | 11 | -0.137 | -7.2 | 9.07 | 6.75 | -2 | 12.1 | -7.05 | -22.1 | 7.29 | 13.6 | -5.26
O=C(c1ccnnc1)N1C[C@@H]2OCCN(CCN3CCCC3)[C@@H]2C1 | 3.18 | 0 | 0.474 | -5.06 | 4.92 | -2.64 | -1.59 | 12.7 | -3.96 | -4.98 | 6.49 | 2.56 | 6.02
c1cc(CN2CCO[C@H]3[C@H](OCC4CCCC4)CC[C@@H]32)ccn1 | -2.78 | 5.41 | 5.76 | 0.694 | -1.13 | -3.81 | 1.59 | 19 | 24.5 | 1.34 | -2.16 | 7.69 | 2.01
c1ccc(CN2C[C@@H]3OCCN(CC4CCCO4)[C@@H]3C2)nc1 (some centres not stated) | -4.3 | 10.8 | -0.749 | -3.75 | 1.76 | 4.01 | 15 | 15.5 | 22.6 | 4.43 | 7.57 | 15.4 | -4.89
Cc1oc(-c2ccco2)nc1CC(=O)N1CCN(CC(C)(C)O)CC1 | -3.06 | 5.2 | 0.144 | -3.3 | 5.79 | -0.294 | 5.68 | 8 | 22.9 | 30.6 | 2.86 | 9.41 | -21.6
CC(C)N1CCc2c(CN(C)Cc3ccco3)cncc2C1 | -2.76 | 0 | -1.51 | 0.165 | 16.7 | -3.86 | -22.8 | 0.171 | -0.596 | -0.895 | 4.17 | -7.5 | -4.61
O=C(C1CC1)N1CCC2(CC1)OCCO2 | -2.52 | 7.89 | 0.21 | -0.0617 | -9.69 | -4.38 | 2.37 | 14.1 | 14.1 | -6.13 | 0 | 10.4 | -6.58
Cc1cc(CN2C[C@@H]3COC[C@]3(CN(C)C)C2)no1 | -1.63 | -2.7 | -2.03 | 7.75 | 3.28 | -3.42 | 1.59 | 26.4 | -4.54 | -2.49 | 3.24 | 2.56 | -2.67
Cc1nc(C)c(CC(=O)N2C[C@@H]3CC[C@H](C2)N(CC2CCC2)C3)c(=O)[nH]1 | -2.23 | 18.9 | -2.78 | -35.4 | 21.6 | 4.2 | 16.1 | 16.2 | -15.8 | 5.33 | 4.3 | 18.5 | -11.7
